20 compounds from PubChem BioAssay AID651642 (Sanford-Burnham Center for Chemical Genomics, 2012) can be followed below.

Unmarked numbers belong to inactive results. Activity calls are given as the source filed them.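 How the source made its calls: active means average half-effect concentration of 10 µM or less in every one of the four cell panels; inactive means the rest.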

The subject of this test is HL-1. In words: cardiomyocyte survival under oxidative or metabolic stress – cell-based, panel, H9c2 and HL-1, H2O2, 2-deoxyglucose, ATP luminescence, SAR follow-up (AID 651642).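 Further: plate controls were H2O2 plus DMSO for no effect and cells kept without H2O2 for full effect.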 To be noted: H9c2/HL-1 cardiomyocyte H2O2 oxidative damage, mean of runs; activity: with H2O2, at 0.154 µM; outcome: with H2O2.
Consider `COc1cc(-c2cc(C(=O)NCC(=O)Nc3cccc(C(C)=O)c3)c3cc(Br)ccc3n2)cc(OC)c1OC`, for which the activity is -0.566% (active).

As for `COc1cc(-c2cc(C(=O)Nc3cccc(C(=O)N(C)C)c3)c3ccccc3n2)cc(OC)c1OC`, the activity was 0.987% (active).

Regarding `CCOC(=O)c1cccc(NC(=O)c2cc(-c3cc(OC)c(OC)c(OC)c3)nc3ccc(Cl)cc23)c1`, the activity is -1.55%.

Turning to `COc1ccc2c(c1OC)C(=O)N1c3ccccc3C(=O)N(Cc3ccccn3)C21` (stereo not given), the activity is 1.21%.

Consider `COc1cccc(CNC(=O)CNC(=O)c2cc(-c3cc(OC)c(OC)c(OC)c3)nc3ccccc23)c1`, for which the activity was -2.04%.

For `CCOC(=O)c1cccc(NC(=O)CNC(=O)c2cc(-c3cc(OC)c(OC)c(OC)c3)nc3ccc(F)cc23)c1`, the activity was 2.27% (active).

Take `COc1cc(-c2cc(C(=O)Nc3cccc(C(C)=O)c3)c3cccc(Cl)c3n2)cc(OC)c1OC`: the activity was -3.22%.

Take `COc1ccc2c(c1OC)C(=O)N1c3ccccc3C(=O)N(Cc3c(Cl)cccc3Cl)C21` (stereo not given): the activity is 2.81%.

As for `CCOC(=O)c1cccc(NC(=O)CNC(=O)c2cc(-c3cc(OC)c(OC)c(OC)c3)nc3ccc(OC)cc23)c1`, the activity is -3.33% (active).

As for `CCOC(=O)c1cccc(NC(=O)c2cc(-c3cc(OC)c(OC)c(OC)c3)nc3c(Cl)cccc23)c1`, the activity is 5.38%.

In the case of `COc1ccc2c(c1OC)C(=O)N1c3ccccc3C(=O)N(Cc3ccncc3)C21` (stereo not given), the activity was 0.0397%.

`CCOC(=O)c1cccc(NC(=O)CNC(=O)c2cc(-c3cc(OC)c(OC)c(OC)c3)nc3ccc(Br)cc23)c1`: the activity is -0.604% (active).

Regarding `COc1cc(-c2cc(C(=O)Nc3cccc(C(=O)O)c3)c3ccccc3n2)cc(OC)c1OC`, the activity was 1.9%.

`COc1ccc(NC(=O)CNC(=O)c2cc(-c3cc(OC)c(OC)c(OC)c3)nc3ccccc23)cc1`: the activity was 3.9% (active).

Regarding `COc1cc(-c2cc(C(=O)Nc3cccc(C(C)=O)c3)c3ccccc3n2)cc(OC)c1OC`, the activity was -1.02% (active).

Regarding `COc1cc(-c2cc(C(=O)Nc3cccc(C(=O)NCc4ccccc4)c3)c3ccccc3n2)cc(OC)c1OC`, the activity is 1.48% (active).

With `COc1ccc2c(c1OC)C(=O)N1c3ccccc3C(=O)N(Cc3ccccc3C)C21` (stereo not given), the activity is -0.339%.

Take `COc1cc(-c2cc(C(=O)Nc3cccc(C(C)=O)c3)c3ccc(Cl)cc3n2)cc(OC)c1OC`: the activity was -6.29% (active).

`CCOC(=O)c1ccccc1NC(=O)c1cc(-c2cc(OC)c(OC)c(OC)c2)nc2ccccc12`: the activity was -1.41%.

As to `CCOC(=O)c1ccc(NC(=O)c2cc(-c3cc(OC)c(OC)c(OC)c3)nc3ccccc23)cc1`, the activity was 0.646%.
